Assay results as given in PubChem BioAssay AID720506 (National Center for Advancing Translational Sciences (NCATS), 2013).
The campaign covered roughly 2,300 compounds. About 95 (4%) were called active. Inconclusive results (about 17%) are left out. The call rests on the fitted dose curve; in most records, active means well fitted activation curve with a large enough effect; inconclusive means small, poorly fitted or top-dose-only effect; inactive means flat fitted curve, though single readings scatter. The entries come from a sample that favours actives as a whole.

molecular target: D(3) dopamine receptor (Homo sapiens) (UniProt P35462); experiment: qHTS of D3 Dopamine Receptor Agonist: D3 Dopamine Receptor B-arrestin Agonist Confirmatory Assay; details: DiscoveRx D3 beta-arrestin cells, luminescence, 90 min; series mostly up to 76.9 µM; activation: at the top concentration; further: nearly all actives have a fitted effect of over 70% in size;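 on activation: 100% = dopamine control response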
Description: D3 DARs represent a very important target for the treatment of several neuropsychiatric disorders. Indeed, one of the most promising therapeutic applications for the D3 DAR is in the area of addiction and related disorders. […] These findings have been observed with a number of addictive substances including cocaine, amphetamine, nicotine, and alcohol. […] Increased D3 DAR activity can thus lead to neuroprotective and neurorestorative actions in the CNS. […] This assay is used to confirm the activity of the identified D3 dopamine receptor agonist. Activation is the desired outcome for this assay. NIH Molecular Libraries Probe Production Centers Network [MLPCN] NIH Chemical Genomics Center [NCGC] MLPCN Grant: NS064831 Assay Submitter (PI): David Sibley
Freshly passaged DiscoveRx D3 cells are plated in 1536 well white, solid bottom plates at a density of 1500 cells/well in 3microl of complete media. After an overnight incubation at 37 degrees C in 5% CO2, cells are loaded with 23nl of test compound from the compound library (as well as dopamine controls) using a 1536 pintool and incubated at 37 degrees C for 90 minutes. Two microliters of DiscoveRx reagent is then added to all cells, and they are incubated for an additional 30 - 60 minutes at room temperature. Following incubation, luminescence is measured on a ViewLux CCD-based luminometer reader using a 20 sec exposure time.
Potency means the concentration at half of the fitted maximal effect.

Chain of D(3) dopamine receptor (Homo sapiens) (P35462 whole entry, looked up): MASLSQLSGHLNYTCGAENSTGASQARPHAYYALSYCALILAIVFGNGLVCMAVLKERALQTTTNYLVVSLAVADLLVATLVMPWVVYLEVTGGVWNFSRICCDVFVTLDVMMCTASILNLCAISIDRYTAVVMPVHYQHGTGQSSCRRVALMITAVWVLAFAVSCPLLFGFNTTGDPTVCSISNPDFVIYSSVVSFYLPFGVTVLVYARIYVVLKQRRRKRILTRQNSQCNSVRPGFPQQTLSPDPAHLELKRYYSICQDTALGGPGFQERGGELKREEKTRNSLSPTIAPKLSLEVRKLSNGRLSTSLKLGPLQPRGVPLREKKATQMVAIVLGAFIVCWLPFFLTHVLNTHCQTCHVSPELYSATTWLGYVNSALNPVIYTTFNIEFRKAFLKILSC

activation, inactive:
CCOC(=O)[C@H]1[C@H]2COc3ccc(C)cc3[C@@H]2N2C(=O)CN(Cc3ccc(F)cc3)C(=O)[C@@]12C -4.45%
O=C(Nc1cccnc1Cl)c1cc(-c2cccc(Cl)c2)on1 -7.51%
O=C(c1ccccc1)c1ccc(OCC(O)CN2CCCC2)cc1 (stereo not drawn) 1.27%
O=c1oc(-c2ccccc2NS(=O)(=O)c2ccc(Cl)cc2)nc2ccccc12 -0.248%
O=C(Nc1ccc(F)cc1F)N1CCCN(CCOc2ccccc2)CC1 -3.15%
CCn1cc(C(=O)N2CCN(Cc3ccc4c(c3)OCO4)CC2)c2cc(OC)c(OC)cc2c1=O 8.46%
Cc1ccccc1N1CCN(CCCOc2ccc3c(C)cc(=O)oc3c2)CC1 20%
COc1ccc(C2NC(=O)C(=O)/C2=C(\O)c2ccc(Cl)cc2)cc1OC (stereo not drawn) -9.76%
O=C(CN1CCN(c2ncccn2)CC1)Nc1ccccc1C(F)(F)F 7.45%
O=C(COc1coc(CN2CCN(c3ccccc3)CC2)cc1=O)Nc1ccccc1F 15.3%
CCCN(CC(=O)Nc1ccccc1C)C(=O)c1ccc2[nH]c3c(c2c1)CC(C)CC3 (stereo not drawn) -0.304%
COc1ccc([C@H]2CC(=O)C=C(c3ccc(CO)cc3)C2)cc1 -2.54%
O=C(c1c(Cl)cccc1Cl)N1CCN(c2cccc3[nH]ccc23)CC1 15%
CC1(C)CC(=O)C=C(c2ccc3ncccc3c2)C1 -3.23%
O=C(CC1NCCc2ccccc21)Nc1cccc(Cl)c1 (stereo not drawn) -14.9%
O=C1C=C(c2cccc(Br)c2)C[C@@H](c2ccc(F)cc2)C1 -9.8%
O=C1c2cccc3cccc(c23)N1CN1CCN(c2ccccn2)CC1 16.7%
CNC(=O)NC(=O)C(C)N1CCN(C/C=C/c2ccccc2)CC1 (stereo not drawn) 8.09%
Cc1c(C(=O)Nc2cccc(-c3nnc4n3CCCCC4)c2)oc2ccccc12 -0.331%
Cc1cccc(C)c1NC(=O)CNC(=O)c1ccc2c(c1)OCCO2 -4.56%
COc1ccc(S(=O)(=O)N2CCSCC2)cc1 -5.06%
Cc1cc(C)c(/C=C2\C(=O)Nc3ccccc32)[nH]1 -20.8%
CC(=O)Nc1ccc(OCC(O)CN2CCN(c3ccccc3Cl)CC2)cc1 (stereo not drawn) -5.41%
CS(=O)(=O)N1CCC(C(=O)N2CCN(c3ccccc3)CC2)CC1 11.2%
O=C(NCCCN1CCN(c2ccccc2F)CC1)C1CCC(=O)N1C1CCCCC1 (stereo not drawn) 3.35%
Cc1ccc(O)c(-c2cc(C(=O)Nc3c(C)n(C)n(-c4ccccc4)c3=O)[nH]n2)c1 0.15%
Cc1ccccc1Nc1nc(N)nc(CN2CCN(c3ccccn3)CC2)n1 -7.76%
OCC[C@H]1C[C@H](O)[C@@H](O)[C@]2(Cc3ccccc3CO2)O1 -5.36%
CCn1c(=O)n(CC)c2cc(N3CCCC3)c(NC(=O)c3ccccc3Br)cc21 -1.66%
O=C(CCN1CCN(c2ccccc2)CC1)NNC(=S)Nc1ccccc1 1.55%
COc1ccc(NC(C)=O)cc1NC(=O)CN1CCN(c2ccccn2)CC1 15.7%
CCC(CC)NC(=O)/C=C/c1cccc([N+](=O)[O-])c1 0.387%
Cc1cnc(C(=O)N2CCCC(N3CCN(c4ccccc4F)CC3)C2)cn1 (stereo not drawn) 4.86%
Cc1cc(C(=O)NNC(=O)c2ccccc2O)c(C)o1 -3.17%
COc1ccc(N2CCN(Cc3cc(=O)oc4ccc5ccccc5c34)CC2)cc1 -2.9%
OC(COCc1ccco1)CN1CCN(c2ccccc2)CC1 (stereo not drawn) -3.53%
O=C(c1c(F)cccc1F)N1CCN(S(=O)(=O)c2ccc3c(c2)OCCO3)CC1 0.221%
NS(=O)(=O)c1ccc(CCNC(=O)NC2CCCCC2)cc1 -9.36%
Nc1nonc1-n1nnc(C(=O)N/N=C/c2ccc(Cl)cc2)c1-c1ccc2c(c1)OCO2 0.0552%
CC(C)c1ccc2c(c1)c(SC(C)(C)C)c(CC(C)(C)C(=O)O)n2Cc1ccc(Cl)cc1 29%
CN1CCN(S(=O)(=O)c2cccc(C(=O)Nc3sccc3C#N)c2)CC1 6.9%
CCC(=O)Nc1ccc(C(=O)N2CCN(C(=O)c3ccco3)CC2)cc1 -6.56%
COc1ccc(CC(NC(C)=O)C(=O)N2CCN(C(=O)Nc3cccc(Cl)c3)CC2)cc1OC (stereo not drawn) -10.7%
O=C(NC(=O)c1ccccc1)Nc1ccccc1O -12.9%
COc1cc(OC)c(-n2cc(-c3ccc(Cl)cc3)[nH]c2=O)cc1Cl -14%
CS/C(=C\C(=O)c1ccco1)Nc1ccccc1Cl -7.46%
Cn1c(C(=O)NCCCN2CCN(c3cccc(Cl)c3)CC2)cc2c(=O)n(C)c3ccccc3c21 -22%
NS(=O)(=O)c1ccc(CCNS(=O)(=O)c2cccc3cccnc23)cc1 -7.06%
CC(C)(C)n1ncc2c(=O)n(Cc3c(Cl)cccc3Br)cnc21 7.37%
O=C1CC[C@H](O)CCN1[C@H](CSc1ccc(Br)cc1)Cc1ccccc1 -4.53%
CC(C)CCN1CCN(Cc2cn[nH]c2C2CCCCC2)CC1CCO (stereo not drawn) -8.42%
O=C(c1ccc2c(c1)OCCO2)C1CCN(S(=O)(=O)c2cccc(F)c2)CC1 -8.28%
O=C(OCc1nc2ccccc2[nH]1)C1CCCCC1 -2.95%
CN(CCO)S(=O)(=O)c1ccc2c(c1)C(=O)c1cc(S(=O)(=O)N(C)CCO)ccc1-2 19.8%
CC(OC(=O)/C=C/c1ccccc1)C(=O)NC1CCCCC1C (stereo not drawn) -7.01%
CC(=C1C(=O)c2ccccc2C1=O)N1CCN(c2ccccn2)CC1 7.68%
CC(=O)OC(C)C[N+](C)(C)C (stereo not drawn) -10%
CN1CCC(CN)(N2CCN(c3ccccc3)CC2)CC1 8.81%
Cc1n[nH]c(C)c1S(=O)(=O)N1CCCC(C(=O)NCC2COc3ccccc3O2)C1 (stereo not drawn) 5.77%
CCn1c(=O)cc(OCC(=O)NCCCN2CCN(c3cccc(Cl)c3)CC2)c2ccccc21 -0.221%
O=C(CCCn1c(=O)[nH]c2cc(Cl)ccc2c1=O)NCCN1CCN(c2ccccc2)CC1 -3.42%
Cc1cc(C)n2nc(C(=O)N3CCN(Cc4ccc5c(c4)OCO5)CC3)nc2n1 3%
O=C(NC1CCCCC1)c1ccc2c(=O)n(CC3CCCO3)c(=O)[nH]c2c1 (stereo not drawn) 5.22%
O=C(CN1CCN(c2ccccn2)CC1)NC1CCCCC1 1.52%
COc1ccc([C@H]2CC(=O)C=C(c3ccc(OC(F)(F)F)cc3)C2)cc1OC -7.65%
CNCC(O)c1ccc(O)c(O)c1 (stereo not drawn) -1.74%
O=S(=O)(c1ccc(F)cc1)N1CC=C(c2ccccc2)CC1 13.2%
COc1cc(OC)c2ccc(=O)oc2c1C(CCN1CCN(c2ccccc2)CC1)c1ccc2c(c1)OCO2 (stereo not drawn) 25.2%
O=C(Cc1csc(Nc2nc(=S)[nH]c3ccccc23)n1)NCCCN1CCN(c2cccc(Cl)c2)CC1 -8.61%
Cc1cccc(OCC(=O)NCC(=O)N/N=C/c2ccc(N(C)C)cc2)c1 -8.89%
CC[C@H](C)C(=O)N[C@H]1CCCN1C(=O)/C=C/c1ccccc1 -7.23%
CCCN1CC=C2C(C#N)=C(N)C(C#N)(C#N)C(c3cc(OC)ccc3OC)C2C1 (stereo not drawn) -11.6%
[O-][N+]12CCCCC1CCCC2CO (stereo not drawn) -6.66%
O=c1cc(CCl)nc2scc(-c3ccccc3)n12 -6.56%
O=C(CCn1c(=O)[nH]c2ccccc2c1=O)NCCCN1CCN(c2cccc(Cl)c2)CC1 3.76%
O=C1c2ccccc2S(=O)(=O)N1CC(O)Cn1c2ccccc2c2ccccc21 (stereo not drawn) 7.56%
CC(=O)C[C@@H](O)CC(=O)[C@H]1OC(=O)CCCCCCc2ccccc21 -0.58%
COc1cccc(NC(=O)C2CCCN(c3ncnc4c3nc3n4CCCCC3)C2)c1 (stereo not drawn) -5.52%
O=C(CSC1CC(=O)N(CCc2ccccc2)C1=O)Nc1ccc(Cl)cc1 (stereo not drawn) -1.08%
Cc1ccc(S(=O)(=O)N2CC(O)C[C@H]2C(=O)OCC(=O)Nc2ccc(N3CCOCC3)cc2)cc1C (stereo partly drawn) -0.304%
O=C(C1CC(=O)N(c2ccc(F)cc2)C1)N1CCN(c2ccccc2)CC1 (stereo not drawn) -1.88%
CC(CCc1ccccc1)NCC(O)c1cccc([N+](=O)[O-])c1 (stereo not drawn) -0.828%
O=C(CCN1CCN(C/C=C/c2ccccc2)CC1)Nc1ccccc1Cl 20%
CN(C)CCOC(=O)C(c1ccccc1)C1(O)CCCC1 (stereo not drawn) -3.48%
CCC(=O)c1ccc(OCC(=O)Nc2ccc(N3CCCCC3)cc2)cc1 -2.57%
C/C(=N\NC(=S)NC1CCCCC1)c1ccc(C)o1 -16.5%
CCN(CCCNC(=O)c1ccc2c(c1)NC(=O)CN2C)c1cccc(C)c1 9.36%
O=C(O[C@H]1[C@H](Cc2ccccc2)NS(=O)(=O)[C@H]2C[C@@H]3C=C[C@]12O3)c1ccc([N+](=O)[O-])cc1 -6.96%
CCCCC(=O)NNC(=S)NC(=O)C(c1ccccc1)c1ccccc1 -17.9%

Potency, active:
Cc1c(CC(=O)N2CCN(C(=O)C3COc4ccccc4O3)CC2)c(=O)oc2c(O)c(O)ccc12 (stereo not drawn) 28.2 µM
COC(c1ccccc1)c1nnc(CCC(=O)N2CCN(CCOc3ccccc3)CC2)o1 (stereo not drawn) 2.82 µM
CC(C)(C)C(=O)OCc1nc(-c2ccc(O)c(O)c2)cs1 11.2 µM
O=C(CNCc1cccs1)Nc1cc(S(=O)(=O)N2CCCC2)ccc1Cl 17.8 µM
CC(CCc1ccc(O)cc1)NCc1ccc(Cl)cc1Cl (stereo not drawn) 1.78 µM
Cc1c(CN2CC[C@@H](N3CCN(c4ccccn4)CC3)[C@H](O)C2)[nH]c2ccc(F)cc12 28.2 µM
OC(COc1cccc2ccccc12)CN1CCN(c2ccccn2)CC1 (stereo not drawn) 8.91 µM
O=C(CN1CCN(S(=O)(=O)c2cc(Cl)ccc2Cl)CC1)c1ccc(O)c(O)c1 35.5 µM
COc1cccc(OC)c1OCCN1CCN(C(=O)c2ccco2)CC1 0.631 µM
